Here are results for 96 compounds from PubChem BioAssay AID588855 (National Center for Advancing Translational Sciences (NCATS), 2011).

Out of some 410,000 compounds screened, about 5,000 (1.2%) were called active. Another 13% or so got no clear call; they are omitted. Calls follow the shape of the dose curve; as a rule, active = well fitted inhibition curve with a large enough effect; inconclusive = small, poorly fitted or top-dose-only effect; inactive = no such curve, though single readings can be large or run the other way. Shown is part of a subset that was picked to be rich in actives. Where a call stands in place of a potency, no number is given.
Potency is read from the fitted curve at half-maximal effect.

A short description of the experiment: qHTS for Inhibitors of TGF-b. Also: nearly all actives have a fitted effect of over 65% in size. The settings on record: HepG2 CAGA-GFP TGF-b/SMAD3 reporter, GFP fluorescence, 18 h, TGF-beta stimulated, 500 pg/mL final; series mostly up to 46.1 µM. The method in brief:
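HEPG2 CAGA-GFP cells (1000/well, DMEM with 1% FBS) were pre-incubated 2 h at 37 degrees C, given compound by pin tool, then stimulated with TGF-beta at 500 pg/mL final for 18 h before per-cell GFP fluorescence imaging.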
In the case of `COc1ccc(N2CCN(CCNC(=O)c3nnc(Cc4c(F)cccc4Cl)o3)CC2)cc1`, the Potency result is “inactive”. Take `Cc1cccc(-n2ncc(C(=O)N3CCc4ccccc4C3)c2C2CCN(C(=O)OC(C)(C)C)CC2)c1`: the Potency result was “inactive”. For `CCN(CC)C(=O)C1=C(C)N(Cc2ccc(F)cc2)C(=O)C(CC(=O)NCc2cccc3ccccc23)C1` (stereo unspecified), the Potency entry was “inactive”. Regarding `COc1cccc(Nc2nc(N)c([N+](=O)[O-])c(NCc3ccco3)n2)c1`, the Potency result is “inactive”. For `Cc1cccnc1C(NC(=O)C1CCN(Cc2ccc(Cl)c(Cl)c2)CC1)c1ccc(Cl)cc1` (stereo unspecified), the Potency was 11.2 µM (active).

On to `NC1=CC(=O)C(=O)c2cccnc21`, for which the Potency is 7.94 µM (active). Turning to `CCc1ccc(CNC(=O)c2cc3cc4ccc(OC)cc4nc3o2)cc1`, the Potency result is “inactive”. The value for `CC(=O)c1ccc(NC(=O)CSc2c(C(C)C)cnc3c2c(=O)n(C)c(=O)n3C)cc1` was “inactive”.

Turning to `CCc1ccc(NC(=O)Nc2ccncc2)cc1`, the Potency result was “inactive”. Regarding `Cn1c(=O)n(C)c2cc(C(=O)Nc3ccc(Br)cc3)ccc21`, the Potency result was “inactive”. `CCCOc1ccc(C(=O)C(CCC(CNCC)C(=O)c2ccc(OCCC)cc2)CNCC)cc1` (stereo unspecified): the Potency was 3.16 µM (active).

Regarding `Cc1ccccc1-c1nc2scc(CCNC(=O)C(=O)Nc3ccc(F)cc3F)n2n1`, the Potency entry is “inactive”.

On to `O=C(Nc1ccc(Cl)cn1)c1ccccc1-c1ccccc1`, for which the Potency result is “inactive”. Turning to `CN1c2ccc(Cl)cc2-c2nc(SCC(=O)Nc3cc(F)ccc3F)ncc2S1(=O)=O`, the Potency result is “inactive”. As for `Cc1cccc(Cn2c(CN3CCC(C(=O)NCc4ccccc4Cl)CC3)cc3ccccc32)c1`, the Potency result was “inactive”. As for `CNc1nc(Nc2ccc(C)c(Cl)c2)nc(N)c1[N+](=O)[O-]`, the Potency was 11.2 µM (active). The value for `COc1ccc(N(C)C(=O)CCS(=O)(=O)c2cccc3nsnc23)cc1` was “inactive”. `COc1ccccc1C1C(C(=O)N2CCCCC2)=C(C)Nc2nc3ccccc3n21` (stereo unspecified): the Potency result is “inactive”. On to `O=C(OCC(=O)N1CCN(C(=O)c2ccco2)CC1)c1c(Cl)cccc1Cl`, for which the Potency result is “inactive”. The result for `O=[N+]([O-])c1cc(S(=O)(=O)N2CCCC2)ccc1NN=C1CCCC1` reads “inactive”. The value for `COC(=O)c1ccc(-c2nc3cc(NC(C)=O)ccc3o2)cc1` was “inactive”; that for `COc1ccccc1-c1cc(C(F)(F)F)nc(S(=O)(=O)CCCC(=O)Nc2cc(C)ccc2O)n1` was “inactive”. Regarding `CCn1cc(C(=O)NCCc2ccccc2)c(=O)c2cc(S(=O)(=O)N3CCCCCC3)ccc21`, the Potency entry was “inactive”.

Take `CCOC(=O)C1CCN(C(=O)CSc2c3c(nc4ccc(Cl)cc24)CCCC3)CC1`: the Potency is 15.8 µM (active). Turning to `CCCCNC(=O)C1CCCN(c2nnc(C)c3c(C)n(-c4ccc(Cl)cc4)nc23)C1` (stereo unspecified), the Potency result was “inactive”.

Turning to `CN(C)C(=O)c1cccc(-c2cnc3sc(NCc4ccc5c(c4)OCO5)nn23)c1`, the Potency is 10 µM (active). Take `Cc1ccc2sc(N(Cc3cccnc3)C(=O)C3COc4ccccc4O3)nc2c1C` (stereo unspecified): the Potency result was “inactive”. The value for `CC(=O)Nc1c(C)nn(-c2ccccc2)c1N1CCC(C(=O)Nc2cc(Cl)ccc2C)CC1` was “inactive”; that for `COc1ccc(Nc2ncc(C(=O)Nc3cc(C)ccc3OC)c3ccccc23)cc1` was “inactive”; that for `FC(F)(F)c1cc(Nc2nc3ccccc3c3nncn23)ccc1Cl` was 17.8 µM (active).

Consider `O=C(C[C@H]1C[C@H](C(=O)N2CCOCC2)[C@@]2(CCC3CCCC3)c3[nH]c4ccc(Cl)cc4c3CCN2C1=O)NCc1ccco1`, for which the Potency result is “inactive”. With `O=C(Nc1ccc2ccccc2c1[N+](=O)[O-])c1ccccc1`, the Potency result is “inactive”. `Cc1nc(N2CCOCC2)c2c(C(=O)NCc3cccc(Cl)c3)c(C)oc2n1`: the Potency result was “inactive”. For `COc1ccc(C(CCN(Cc2ccc(OC)c(OC)c2)C(=O)CCl)c2ccccc2)cc1` (stereo unspecified), the Potency was 14.1 µM (active). `CCCCNC(=O)c1ccc2c(c1)NC(=O)C(C(C)C)N2` (stereo unspecified): the Potency entry was “inactive”. For `Cc1ccc(S(=O)(=O)n2nc(C)c(S(=O)(=O)N3CCCCCC3)c2C)cc1`, the Potency entry was “inactive”. The value for `Cc1c(Cl)cccc1NC(=O)C1CCCN(C(=O)c2cnn(-c3ccccc3)c2-n2cccc2)C1` (stereo unspecified) was 12.6 µM (active); that for `CCc1ccc(NC(=O)CCS(=O)(=O)c2cc3c(cc2Cl)NC(=O)CO3)cc1` was “inactive”. For the compound `Cc1oc2ccc(O)c(CN3CCC(C)CC3)c2c1C(=O)Nc1ccccc1`, the Potency entry is “inactive”. Consider `COc1ccccc1NC(=O)c1oc2ccccc2c1NC(=O)COc1ccccc1OC`, for which the Potency result was “inactive”.

On to `CC(C)(C)c1ccc(C(=O)N2CCC(c3nc(-c4ccc(S(=O)(=O)N5CCCC5)cc4)no3)CC2)cc1`, for which the Potency entry is “inactive”.

As to `COc1ccc(CCNc2nc3c(-c4cccc(F)c4)nnn3c3ccccc23)cc1OC`, the Potency entry is “inactive”. Regarding `O=[N+]([O-])c1ccc(C=Nc2ccc(Cl)cc2Cl)s1`, the Potency was 10 µM (active).

On to `Cc1ccc2nc(COc3ccc(NC(=O)COc4ccccc4F)cc3)cc(=O)n2c1`, for which the Potency result is “inactive”. `COc1ccc(OC)c(-n2nnc3c(sc4nc(C)c(Br)c(C)c43)c2=O)c1`: the Potency result was “inactive”. For `O=C(c1ccccc1F)N1CCC(c2nc3c(nnn3Cc3cccc(F)c3)c(=O)[nH]2)CC1`, the Potency result was “inactive”.

For `C=C1C=C(C(F)F)n2ncc(C(=O)NCCc3ccccc3OC)c2N1`, the Potency entry was “inactive”. Consider `Cc1cccc(C)c1NC(=O)CN1CCN(c2ccc(F)cc2)CC1`, for which the Potency result was “inactive”.

For `Cc1ccc(NC(=O)c2ccc3[nH]c(C)cc(=O)c3c2)c(C)c1`, the Potency result was “inactive”.

`COc1ccc(N2CCN(c3nc(-c4ccccc4F)nc4ccccc34)CC2)cc1`: the Potency entry is “inactive”. Consider `O=C(CSc1oc(-c2ccc(F)cc2)nc1S(=O)(=O)c1ccc(Br)cc1)NC1CCCCC1`, for which the Potency result is “inactive”.

Take `COc1cc(NC(=O)c2nc3ccccc3nc2C)cc(OC)c1OC`: the Potency entry was “inactive”. `COc1cc(-c2c(-c3ccc4c(c3)OCO4)noc2C)ccc1F`: the Potency entry is “inactive”. The result for `O=C(Nc1ccc(Br)cn1)c1ccc([N+](=O)[O-])cc1Cl` reads “inactive”; that for `Cc1cccc(NC(=O)C2CCN(C(=O)NC3CCCCC3)CC2)c1`, “inactive”; that for `COc1ccccc1CNC(=O)c1ccccc1NC(=O)c1nsc2ccccc12`, “inactive”. For `Cc1ccccc1Cn1nc(C)c(NC(=O)c2cc(-c3ccc(F)cc3)on2)c1C`, the Potency result was “inactive”. As for `CCOC(=O)c1ccc(NC2=CC(c3ccc(OCC)cc3)N(c3ccc(C(=O)OCC)cc3)C2=O)cc1` (stereo unspecified), the Potency result is “inactive”. The result for `O=C(O)c1ccc(Nc2nc(-c3ccccc3)c3cc(Br)ccc3n2)cc1` reads “inactive”. Regarding `CCOc1ccc(N(CC)C(=O)C2CCN(S(=O)(=O)c3cccc4nonc34)CC2)cc1`, the Potency entry is “inactive”. The value for `Cc1cc(C)cc(NC(=O)Cc2csc(C)n2)c1` was “inactive”; that for `Cc1ccc(NC(=O)CSc2nc3ccccc3c3nc(CCn4cncc4C)nn23)cc1F` was “inactive”. Consider `COc1ccc(CCNC(=O)c2cnc3sc(N4CCCCCC4)nn3c2=O)cc1OC`, for which the Potency result is “inactive”. The result for `CSc1n[nH]c(-c2ccco2)n1` reads “inactive”; that for `O=C(Cn1ncc2c3ccccc3n(Cc3ccccc3)c2c1=O)NC1CCCCCC1`, “inactive”; that for `Cc1cccc(C(=O)NC(=S)N(C)C2CCCCC2)c1`, “inactive”.

Regarding `CCOC(=O)c1ccc(N2C(=O)c3n[nH]c(C)c3C2c2ccc(O)c(OC)c2)cc1` (stereo unspecified), the Potency is 11.2 µM (active). For the compound `CCS(=O)(=O)N1CCc2cc(C(=O)NCc3ccc(C)cc3)ccc21`, the Potency entry was “inactive”. `CC(C)Cn1c(N)c(C(=O)NCc2cccs2)c2nc3ccccc3nc21`: the Potency is 15.8 µM (active). As to `COc1cccc(CNc2nc(NCc3ccccc3OC)nc3ccsc23)c1`, the Potency is 10 µM (active). For `O=C(NCc1cccs1)c1cc(-c2ccccn2)nc2ccc(Br)cc12`, the Potency entry is “inactive”. `COc1ccc(S(=O)(=O)c2c(Nc3cccc(Cl)c3)sc(C(=O)c3ccccc3)c2N)cc1`: the Potency entry is “inactive”. For the compound `Brc1cccc[n+]1Cc1cccc(C[n+]2ccccc2Br)c1`, the Potency entry was “inactive”.

For `COc1ccccc1Nc1c2c(nc3ccc(NC(=O)/C=C/c4cc(OC)c(OC)c(OC)c4)cc13)CCCC2`, the Potency was 4.47 µM (active). Turning to `Cc1ccc2nc(-c3ccc(O)cc3)c(Nc3ccc4c(c3)OCO4)n2c1`, the Potency result was “inactive”. As to `CCN(c1ncnc2c1cnn2-c1ccc(C)cc1)C1CCCCC1`, the Potency entry was “inactive”.

In the case of `Cc1cc(C)cc(OC(C)C(=O)Nc2nc3c(s2)CCCC3)c1` (stereo unspecified), the Potency entry is “inactive”. Consider `Cn1c(C(=O)Nc2cccc(C(F)(F)F)c2)cc2c(=O)n3ccccc3nc21`, for which the Potency result was “inactive”. The value for `CCCCN(C)S(=O)(=O)c1ccc(C(=O)Nc2sc3c(c2C(N)=O)CC(C)(C)NC3(C)C)cc1` was “inactive”; that for `Cc1ccnc(NC(=O)C2CCN(S(=O)(=O)c3c(C)c(C)cc(C)c3C)CC2)c1` was 11.2 µM (active). With `COC(=O)CCc1ccccc1S(=O)(=O)N(CCC(=O)OC)Cc1ccccc1`, the Potency result is “inactive”. For the compound `CCOC(=O)c1ccc(NC(=O)CNC(=O)c2ccco2)cc1`, the Potency result was “inactive”. The value for `CC(CNC(=O)c1nnc(Cc2cccc(F)c2)o1)c1ccccc1` (stereo unspecified) was “inactive”; that for `Cc1cccc(-c2nnc(SC(C)C(=O)Nc3ccccc3)n2C)c1` (stereo unspecified) was “inactive”. Consider `CCOC(=O)c1c(S(=O)(=O)N2CCC(C(=O)NCc3ccccc3OC)CC2)c(C)n(C)c1C`, for which the Potency entry is “inactive”. Turning to `CCOC(=O)N1CCc2c(sc3c2C(=O)NC(c2ccccc2F)N3)C1` (stereo unspecified), the Potency result was “inactive”. For `Cc1ccc(-c2nc(=N)sn2Cc2ccccc2)cc1`, the Potency result was “inactive”. The result for `CN(c1ccccc1)S(=O)(=O)c1cc(C(=O)OCC(=O)N2CCN(C(=O)c3ccco3)CC2)ccc1Cl` reads 10 µM (active); that for `Cc1ccc(CCNC(=O)Cn2c(-c3cccs3)cc3cc(F)ccc32)cc1`, “inactive”.

As for `COc1ccc(Cn2c(=O)c3oc4ccccc4c3n(CC(=O)Nc3ccc(F)cc3F)c2=O)cc1`, the Potency entry was “inactive”. In the case of `COc1ccc(CS(=O)/C(Cl)=C(/Cl)C(=O)Nc2ccc(OC)nc2)cc1` (stereo unspecified), the Potency was 3.16 µM (active). The result for `COc1cccc(CN2CCc3nc(SCC(=O)Nc4ccccc4)[nH]c(=O)c3C2)c1` reads “inactive”.

On to `CCc1ccc(NC(=O)c2nn(-c3ccc(C)cc3)c(=O)n(C)c2=O)cc1`, for which the Potency result is “inactive”.

Regarding `CN1CCN(c2oc(-c3ccc(COc4ccc(Cl)cc4)o3)nc2C#N)CC1`, the Potency entry is “inactive”.

Consider `COc1ccc(C(=O)Nc2nonc2-c2ccc(OC)c(OC)c2)cc1Cl`, for which the Potency result was “inactive”. The value for `CCC(C)NC(=O)Cn1c(=O)n(-c2ccc(Cl)cc2)c(=O)c2c3c(sc21)CCCC3` (stereo unspecified) was “inactive”.
